Assay outcomes: PubChem, National Center for Advancing Translational Sciences (NCATS)
UDG counterscr = counter-screen for AID inhibitors: uracil-DNA glycosylase inhibition. hit rate 0.14% among 91,000. FRET deamination/UDG coupled assay, UDG read, 4 h. AID 1347430. Potency, µM (titrated, usually from 115 µM), inactives show at the top dose activity change, negative = inhibition, usual class: inhibitors; further: nearly all actives have a fitted effect of over 65% in size
AID inhibitor = blocks human AID cytidine deaminase activity | Q9GZX7 | AID deamination FRET fluorescence, UDG-coupled, 4 h | Potency, µM (titrated, usually from 115 µM), actives largely listed as inhibitors | hit rate 0.32% among 91,000; further: nearly all actives have a fitted effect of over 25% in size
Target sequence (Q9GZX7 whole entry, looked up): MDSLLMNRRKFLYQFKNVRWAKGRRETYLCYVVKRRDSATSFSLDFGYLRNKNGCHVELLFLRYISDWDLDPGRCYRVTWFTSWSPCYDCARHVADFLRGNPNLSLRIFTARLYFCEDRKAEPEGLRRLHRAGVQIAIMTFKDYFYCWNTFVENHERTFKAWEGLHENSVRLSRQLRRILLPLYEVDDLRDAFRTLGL
The depositor's hits bear a star; i = inactive; ? = inconclusive; ! = not confirmed by another sample; [ ] = dose if it differs, or a comment. Hits are enriched below; roughly 0.4% of the tested compounds scored in any of these assays. The call rests on the fitted dose curve; in most records, active means well fitted curve in the direction sought with a large enough effect; inconclusive means small, poorly fitted or top-dose-only effect, or another doubt; inactive means no such curve, though single readings can be large; an effect the other way counts as inactive or inconclusive. On the % scale 0 is the no-effect control and ±100 the full control effect; potency means the concentration at half of the fitted maximal effect.

SMILES	UDG counterscr	AID inhibitor
COc1cc(NC(=O)CSc2nc(-c3ccc(C)cc3)nc3c2Cc2ccccc2O3)cc(OC)c1	-17.3%	i
O=S1(=O)CCN(Cc2cccc(Br)c2)c2c(F)nc(N3CCOCC3)c(F)c21	-7.0%	i
COc1cc(OC)c(N(C)C(=O)c2cc3c(s2)-c2ccccc2OC3)cc1Cl	-6.0%	i
Cc1ccc(NC(=O)Nc2nnc(N(C)Cc3ccccc3)s2)c(C)c1	-10.2%	i
Cn1nc(CC(=O)Nc2ccc(S(=O)(=O)N3CCCCCC3)cc2)c2ccccc2c1=O	-3.5%	i
FC(F)(F)c1ccc(Cl)c(N/N=C/c2ccc(OCc3ccccc3)cc2)c1	-13.6%	i
O=C(CSc1nc(-c2ccc(F)cc2)nc2c1Cc1ccccc1O2)Nc1cccc(C(=O)O)c1	-0.5%	39.8µM*
O=C(O)/C=C/c1cc(Br)c(-c2ccc(Cl)cc2Cl)o1	-7.0%	i
Cc1cccc(-n2c(SCc3nc(-c4ccccc4C)no3)nnc2-c2ccccc2)c1	3.3%	i
CCOC(=O)C1CCN(C(=O)c2cn(-c3ccccc3)nc2-c2ccc(Cl)cc2)CC1	-8.0%	i
COc1ccc(CNCCC(c2ccc3c(c2)OCO3)c2ccccc2OC)cc1 (configuration not stated)	-14.8%	50.1µM*
Cc1cccc(N2CCN(c3ncnc4onc(-c5ccc(F)cc5)c34)CC2C)c1 (configuration not stated)	79.4µM*	?
COc1cccc(N2CCN(C(=O)c3ccc4c(Cl)c5c(nc4c3)CCCC5)CC2)c1	-12.6%	20µM*
Cc1ccc(-c2noc(CN(C(=O)COc3cc(C)cc(C)c3C)C(C)C)n2)cc1	-19.2%	79.4µM*
COc1ccc(CNC(=O)c2cnn3c(C)c(Cc4c(F)cccc4Cl)c(C)nc23)cc1	-17.0%	35.5µM*
Cc1cccc(-n2cc(-c3ccccc3)c3c(N4CCC(C)CC4)ncnc32)c1	-4.4%[57.5 µM]	?
Cc1cccc(N2CCN(C(=O)CCS(=O)(=O)c3ccc4c(c3)CC(=O)N4C)CC2C)c1 (configuration not stated)	79.4µM*	i
CCN(C(=S)Nc1cc(S(=O)(=O)N(C)C)ccc1C)c1cccc2ccccc12	?	79.4µM*
Cc1cc(C)cc(OCCC(=O)N(CC#N)C2CC2)c1	-5.9%	i
CCc1ccccc1N(C(C)=O)c1nc(COc2ccc(Cl)cc2C(N)=O)cs1	-5.5%	?
Fc1ccc(C=Nc2cccc3c(N=Cc4ccc(F)cc4)cccc23)cc1	?	i
Cc1ccc2nc(/C(C#N)=C/c3cccc(O)c3)[nH]c2c1	-0.2%	i
Cc1cccc(OCCCSc2nc(-c3ccc(C(C)(C)C)cc3)nc3cc(=O)[nH]n23)c1C	-20.8%	?
COC(=O)CSc1nc2c(c(=O)n(C)c(=O)n2C)n1Cc1ccccc1Cl	3.3%	i
CCN(CCCNC(=O)c1cc2c(Cl)nc3ccccc3c2s1)Cc1ccccc1	-19.4%	?
SMILES	UDG counterscr	AID inhibitor
COc1ccc(C2CC(=O)Nc3nc(N)sc32)cc1OCc1ccccc1Cl (configuration not stated)	-6.2%	39.8µM*
CC1CCCCN1S(=O)(=O)c1ccc2nc(N3CCCCCC3)ccc2c1 (configuration not stated)	-10.8%	i
Cc1ccc(CNC(=O)c2c[nH]n3c(=O)c(Cc4ccc(F)cc4Cl)c(C)nc23)cc1	-7.2%	70.8µM*
Cc1ccc(-c2nc3c(c(SCC(=O)N(C)c4ccccc4)n2)Cc2c(CO)cnc(C)c2O3)cc1	2.9%	?
CCCOc1ccc(-c2nn(-c3ccccc3)cc2C2NC(=O)NC(C)=C2C(=O)OC)cc1 (configuration not stated)	-22.2%	?
Clc1ccc2c(N/N=C/c3cccs3)ccnc2c1	2.2%	i
c1ccc(CCNc2nc(Nc3ccccc3)c3nccnc3n2)cc1	-4.1%	i
OCC1O[C@H]([S-])[C@H](O)[C@@H](O)[C@@H]1O.[Au+] (some centres not stated)	3.3%	25.1µM*
COc1ccc(S(=O)(=O)N2CCn3cccc3C2c2ccccc2)cc1 (configuration not stated)	?	i
COc1ccc(-c2noc(N3CCC(C(=O)N(C)c4cc(Cl)ccc4OC)CC3)n2)cc1	-13.7%	79.4µM*
N#C/C(=C\c1ccnc2ccccc12)c1nc2ccccc2s1	79.4µM*	?
COc1cccc(-c2cc(C(=O)O)c3cc(C)cc(C)c3n2)c1	3.9%	i
NO	28.2µM*	39.8µM*
COc1cccc(-c2csc(-c3cc4cccc(OC)c4oc3=O)n2)c1	-5.3%	i
S=C(NCCc1ccccc1)NCc1cccc(Br)c1	-9.8%	i
Cc1ccc(-c2noc(CSc3nnc(C)n3-c3ccc(F)cc3)n2)cc1	?	i
CC(CO)NC(=O)CSc1nc(-c2ccccc2)c(-c2ccccc2)o1 (configuration not stated)	-5.5%	i
CCOc1ccc(CNC(=O)c2sc3ncnc(N(C)C4CCCCC4)c3c2C)cc1	-14.7%	?
CCN(CC)C(=O)c1ccc2c(c1)N(Cc1c(F)cccc1Cl)C(=O)c1ccccc1S2	-21.4%	70.8µM*
O=C(O)c1ccc(-c2ccc(CNCc3ccccc3)o2)cc1	1.3%	i
Cc1ccc2c(COC(=O)CNS(=O)(=O)c3ccc(C)c(C)c3)cc(=O)oc2c1	7.9%	i
CC(NC(=O)NC(C(N)=O)C(N)=O)c1ccccc1C(F)(F)F (configuration not stated)	-6.8%	i
Cc1nc2c(C(=O)NCCc3ccccc3)c[nH]n2c(=O)c1Cc1ccc(F)cc1Cl	-7.3%	i
Cc1nc2nc(SCC(=O)NCc3ccccc3Cl)nn2c(C)c1Cc1ccccc1	0.2%	?
Cc1ccc(C)c(NC(=O)C(c2ccccc2)N2CCC(c3nc(C4CC4)n[nH]3)CC2)c1 (configuration not stated)	1.4%	i
SMILES	UDG counterscr	AID inhibitor
CCOc1ccc(-c2nn(-c3ccccc3)cc2C2NC(=O)NC(C)=C2C(=O)OC(C)C)cc1C (configuration not stated)	?	44.7µM*!
COc1cc(C(=O)Nc2ccc(OCc3cc(=O)n4cccc(C)c4n3)cc2)cc(OC)c1OC	-2.5%	22.4µM*
O=C(COc1ccc(F)cc1F)Nc1cccc2cccnc12	-0.7%	i
Cc1ccc(Cc2c(C)nc3c(-c4ccccc4)c(C)[nH]n3c2=O)cc1	-4.8%	i
O=S(=O)(Cc1ccccc1)C(Cl)(Cl)C(F)(F)C(F)(F)C(F)(F)C(F)F	-7.5%	i
CCCCCSc1nc2sc3c(c2c(=O)n1-c1ccccc1)CCN(C(C)=O)C3	-21.9%	25.1µM*
Cc1ccc(-c2noc(CSc3nnc(C4CC4)n3-c3ccccc3)n2)cc1	89.1µM*	i
CC(C)Cn1nc(C(=O)Nc2nc3c(s2)CN(Cc2ccccc2)CC3)c2ccccc2c1=O	-2.4%	i
CCN(C(=O)c1cc2c(=O)n3cccc(C)c3nc2s1)c1ccc(C)c(C)c1	-2.3%[57.5 µM]	?
Cc1ccc(NC(NC(=O)C(C)(C)C)C(Cl)(Cl)Cl)cc1 (configuration not stated)	-8.0%	i
COc1ccc(CNC(=O)C(=O)NCC(c2ccc3c(c2)OCO3)N2CCOCC2)cc1 (configuration not stated)	1.2%[57.5 µM]	i
COc1ccc(-c2noc(N3CCC(C(=O)N4CCN(c5ccccc5OC)CC4)CC3)n2)cc1	?	i
Cc1ccc(Cl)cc1NC(=O)Nc1cn(CC(C)C)c(=O)c2ccccc12	0.4%	79.4µM*
COc1ccc(NC(=O)c2cnc(SC)nc2C)cc1OC	-1.6%	i
